Among the data in PubChem BioAssay (NCATS) are Potency values, retold here.

Unmarked numbers belong to inactive results. The rule behind the calls is not given here.

The assay relates to HIV-1 nucleocapsid protein NCp7 (binding to TG oligonucleotide). As to the kind of experiment: HIV Nucleocapsid (AID 346).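 Note: potency is for inhibitors that block NC binding and lower polarization.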 The conditions noted are these: HIV-1 NC / fluorescein-TGTGTGTG probe, fluorescence polarization. A digest of the protocol:
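10 nM TG4xF probe with 100 nM nucleocapsid protein in high-salt Hepes pH 7.5 (250mM NaCl) containing 1uM ZnCl2 and reducing agents. Compound inhibition of binding was read as fluorescein polarization after 1 hr at room temperature.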
Background: Fluorescence polarisation rises when a labelled molecule tumbles more slowly, as on binding a larger partner.
Potency is the fitted concentration of half-maximal effect.

As for `CN1CC[C@@]2(CCCN(C(=O)c3cc(C(F)(F)F)cc(C(F)(F)F)c3)C2)C1`, the Potency is greater than 20 µM.

Take `O=C(Oc1ccccc1)N1CCC2(CC1)CN(c1ccccn1)C2`: the Potency is greater than 20 µM.

Regarding `O=C(c1cnccn1)N1CCC[C@@]2(CCN(Cc3ccccc3)C2)C1`, the Potency was greater than 20 µM.

As to `FC(F)(F)c1ccccc1-c1cncnc1NCc1cccs1`, the Potency is greater than 20 µM.

As for `Cc1noc(C)c1C(=O)N1CCC[C@@]2(CCN(C(=O)Nc3cccc(C#N)c3)C2)C1`, the Potency was greater than 20 µM.

Regarding `COCCn1c(=O)cnc2cnc(Oc3cccc(Cl)c3)nc21`, the Potency was greater than 20 µM.

Turning to `CNc1nc(-c2ccc(C(=O)N(C)C)cc2)nc2ccccc12`, the Potency is greater than 20 µM.

Take `COc1ccccc1CN1CCCC2(CCN(C(=O)c3csnn3)CC2)C1`: the Potency was greater than 20 µM.

As to `COCCNc1nc(-c2ccccc2Cl)nc2ccccc12`, the Potency was greater than 20 µM.

As for `COc1ncc2nc(-c3ccc(F)cc3)c(=O)n(CCC#N)c2n1`, the Potency is greater than 20 µM.

`CN(C)C(=O)c1ccc(-c2ccc3ncnc(NC4CCNCC4)c3c2)cc1`: the Potency is greater than 20 µM.

`CN1CCN(c2cc(-c3ccccc3C(F)(F)F)ncn2)CC1`: the Potency was greater than 20 µM.

On to `COc1ccc(-n2c(=O)c(-c3ccccc3)nc3cncnc32)cc1`, for which the Potency was greater than 20 µM.

On to `CN(Cc1ccco1)c1cc(-c2ccoc2)ncn1`, for which the Potency is greater than 20 µM.

With `COc1ccc(-c2nc3cnc(Oc4ccccc4)nc3n(C3CC3)c2=O)cc1`, the Potency is greater than 20 µM.

On to `N#Cc1ccc(CN2CCCC3(CCN(C(=O)c4ccco4)CC3)C2)cc1`, for which the Potency is greater than 20 µM.

As to `COc1cccc(Cn2c(=O)cnc3cncnc32)c1`, the Potency was greater than 20 µM.

For the molecule `CN(C)Cc1ccccc1-c1nc(N2CCOCC2)c2ccccc2n1`, the Potency was greater than 20 µM.

As for `Cn1cccc1C(=O)N1CCC2(CC1)CN(c1cccc(-c3ccccc3)c1)C2`, the Potency was greater than 20 µM.

For `COc1ccc(-c2nc3cnc(N4CCN(C)CC4)nc3n(Cc3cccs3)c2=O)cc1`, the Potency was greater than 4 µM.

Consider `COc1ccc(CNc2ncnc3ccc(-c4ccc(C(=O)N(C)C)cc4)cc23)c(OC)c1`, for which the Potency is greater than 20 µM.

Take `COCCn1c(=O)c(-c2ccccc2)nc2cncnc21`: the Potency is greater than 20 µM.

For `COc1ccccc1-c1nccc(-n2ccnc2)n1`, the Potency is greater than 20 µM.

As to `O=c1c(-c2ccc(F)cc2)nc2cnc(Nc3ccccc3)nc2n1C1CC1`, the Potency is greater than 20 µM.

Regarding `Cn1cc(-c2nc3cnc(N4CCNCC4)nc3n(C3CC3)c2=O)c2ccccc21`, the Potency is greater than 20 µM.

For `CC(C)CN1CCCC2(CCN(C(=O)c3ccco3)CC2)C1`, the Potency is greater than 20 µM.

In the case of `COCCNc1nc(-c2c(C)noc2C)nc2ccccc12`, the Potency is greater than 20 µM.

Turning to `CC(=O)NCCNc1ncncc1-c1ccc(N(C)C)cc1`, the Potency was greater than 20 µM.

Consider `CN1CCC2(CC1)CCN(S(=O)(=O)c1ccccc1)CC2`, for which the Potency is greater than 20 µM.

In the case of `Cc1ccccc1-c1ccc2ncnc(N(C)Cc3ccco3)c2c1`, the Potency is greater than 20 µM.

With `COCCNc1ncnc2ccc(-c3c(C)noc3C)cc12`, the Potency was greater than 20 µM.

On to `CN(C)Cc1ccccc1-c1nc(N(C)Cc2ccco2)c2ccccc2n1`, for which the Potency is greater than 20 µM.

Regarding `CN1CCN(c2ncc3ncc(=O)n(CCc4ccccc4)c3n2)CC1`, the Potency is greater than 20 µM.

For the molecule `COc1ccccc1CNc1ccnc(-c2cccc(C#N)c2)n1`, the Potency is greater than 20 µM.

With `c1ccc2c(NCCN3CCOCC3)nc(-c3ccoc3)nc2c1`, the Potency was greater than 20 µM.

Consider `CCNc1ncc2nc(-c3ccccc3)c(=O)n(Cc3cccs3)c2n1`, for which the Potency is greater than 20 µM.

For `COCC(=O)N1CCC2(CC1)CN(c1ccccn1)C2`, the Potency was greater than 20 µM.

For the molecule `COc1ccc(-n2c(=O)c(C)nc3cnc(Nc4ccccc4)nc32)cc1`, the Potency was greater than 20 µM.

Regarding `CS(=O)(=O)Nc1cccc(-c2ccc3ncnc(NCCN4CCOCC4)c3c2)c1`, the Potency was greater than 20 µM.

Consider `COc1ccc(Oc2ncc3nc(C)c(=O)n(-c4ccc(OC)cc4)c3n2)cc1`, for which the Potency is greater than 20 µM.

Consider `Cn1c(=O)c(-c2ccc(F)cc2)nc2cnc(OCc3ccccc3)nc21`, for which the Potency was greater than 20 µM.

`COc1cccc(Cn2c(=O)c(-c3cccs3)nc3cncnc32)c1`: the Potency is greater than 20 µM.

With `CNc1nc(-c2cccc(C#N)c2)nc2ccccc12`, the Potency is greater than 20 µM.

Consider `COCCNc1nc(-c2ccc(N(C)C)cc2)nc2ccccc12`, for which the Potency was greater than 20 µM.

As to `COc1ccc(C(=O)N2CCC3(CCN(C)CC3)CC2)cc1`, the Potency is greater than 20 µM.
